Bioassay records deposited in PubChem BioAssay by National Center for Advancing Translational Sciences (NCATS).
Hits are enriched below; roughly 4.7% of the tested compounds scored in any of these assays.
D1 potentiator: human D1 dopamine receptor positive modulation; P21728; HEK293 TREx D1 cells, calcium flux, dopamine EC20 potentiation; potentiation, % at 10 µM; actives 0.036% (n = 360,000); in the data active = potentiation above about 30%; note: 0% is about no effect
D1 antagonist: human D1 dopamine receptor antagonism; P21728; HEK293 TREx D1 cells, calcium flux, dopamine EC80; stronger effect = lower value; activity change, negative = inhibition, % at 10 µM; actives 3.2% (n = 360,000); in the data active = activity change below about -30%; note: % is set by controls: 0 for no effect and ±100 for the full control effect
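Cells carrying a force-coupled, tetracycline-inducible human D1 receptor report calcium flux. Each well gets a 10 s baseline, compound with 180 s monitoring, then an EC80 dopamine stimulus with a second 180 s kinetic read.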
D1 ag: agonists of human D1 dopamine receptor. P21728. HEK293 T-REx D1 cells, calcium flux, agonist mode. activation, % at 2 µM. actives 1% (n = 360,000); note: 0% is about no effect
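Agonism was scored from calcium flux recorded over 180 s (1 read/s) after pintool compound addition, following a 10-cycle baseline. Cells were inducible force-coupled HEK293 TREx D1, plated overnight at 30 C and loaded with no-wash calcium dye.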
TRHR enhancer-1: allosteric enhancers of human TRH receptor; TRHR cells, fluo-8 calcium fluorescence, EC20 TRH enhancement; enhancement, % at 2 µM; P34981; actives 0.66% (n = 360,000); in the data active = enhancement above about 30%; note: 0% is about no effect
Target sequence (P34981 whole entry, looked up): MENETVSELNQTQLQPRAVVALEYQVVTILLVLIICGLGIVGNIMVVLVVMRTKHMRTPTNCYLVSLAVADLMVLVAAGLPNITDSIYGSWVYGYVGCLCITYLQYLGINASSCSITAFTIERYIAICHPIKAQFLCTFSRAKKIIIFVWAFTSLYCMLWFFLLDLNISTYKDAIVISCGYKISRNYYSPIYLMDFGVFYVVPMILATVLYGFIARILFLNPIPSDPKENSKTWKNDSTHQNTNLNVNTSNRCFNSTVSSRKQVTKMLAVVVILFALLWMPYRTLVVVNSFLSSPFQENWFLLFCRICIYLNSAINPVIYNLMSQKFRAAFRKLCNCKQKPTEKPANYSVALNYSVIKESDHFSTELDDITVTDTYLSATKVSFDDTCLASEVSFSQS
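TRHR-expressing cells loaded with fluo-8 calcium dye were read kinetically (ex 480/em 530) during compound addition, then stimulated with an EC20 of TRH (10 nM final). Enhancement of the Gq-mediated intracellular calcium response was scored.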
TRHR agonist-1: agonists of human TRH receptor; P34981; TRHR cells, calcium flux fluo-8, FDSS agonist mode; activation, % at 2 µM; actives 0.18% (n = 360,000); note: 0% is about no effect
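Read-out: compound-evoked intracellular calcium rise in TRHR cells, fluo-8 dye, kinetic FDSS fluorescence at 1 s/cycle following a 10-cycle baseline. Cells cultured overnight before dye loading (30 min–1.5 h, RT).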
TRHR enhancer-2: confirmation of human TRH receptor allosteric enhancers. shares compounds with TRHR enhancer-1. TRH receptor cell assay, enhancer confirmation qHTS. activity change, negative = inhibition, % at 46.1 µM. 970 tested, under 10 active; active = well fitted curve in the direction sought with a large enough effect; inconclusive = small, poorly fitted or top-dose-only effect, or another doubt; inactive = no such curve, though single readings can be large; an effect the other way counts as inactive or inconclusive;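 note: compound effect scored on response to added TRH at EC20 of 10 nM; 0% is about no effect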
TRHR agonist-2: human TRH receptor agonism confirmation; TRHR-expressing cells, agonist activation read-out; Potency, µM (doses to about 46.1 µM), for inactives: top-dose activation, most hits filed as activators; actives 8% (n = 970); shares compounds with TRHR enhancer-1; active = well fitted curve in the direction sought with a large enough effect; inconclusive = small, poorly fitted or top-dose-only effect, or another doubt; inactive = no such curve, though single readings can be large; an effect the other way counts as inactive or inconclusive; note: potency is the fitted concentration of half-maximal effect; 0% is about no effect; nearly all actives have a fitted effect of over 75% in size
An asterisk follows results filed as active; ? = inconclusive; nt = not tested or not shown. Cut-off read from the data, not from the text of the source, unless noted: active = activation above about 30%; inactive = the rest.

SMILES	D1 potentiator	D1 antagonist	D1 ag	TRHR enhancer-1	TRHR agonist-1	TRHR enhancer-2	TRHR agonist-2
COc1cc(SC)ccc1C(=O)OCC(=O)NCC(C)C	-0.5	-0.3	-4.2	7.0	-0.4	nt	nt
Clc1ccc(Oc2cnns2)cc1Cl	-7.8	-3.6	4.4	44.3*	0.3	6.3	0.9%
CN(C)C(=O)/C(=C/c1cn(-c2ccccc2)nc1-c1cccc([N+](=O)[O-])c1)NC(=O)c1ccccc1	1.4	-18.7	1.0	42.9*	-0.5	4.1	-0.7%
CSc1ccccc1NC(=O)CN(C)Cc1ccc(Br)cc1	-5.5	12.8	8.4	-2.8	-0.5	nt	nt
CCc1ccc(CN2C(=O)c3ccccc3C2C(=O)NC2CCCCCC2)cc1 (stereo not drawn)	2.3	-6.6	-2.1	-0.4	-1.9	nt	nt
NCCSc1c(-c2ccc(F)cc2)[nH]c2ccccc12	-5.4	-4.3	17.6	44.7*	3.6	1.7	?
COc1ccc(-n2c(SCC(=O)Nc3cccc(C)c3C)nc3c([nH]c4ccccc43)c2=O)cc1	-2.4	1.1	0.9	1.7	0.3	nt	nt
CC1CCCC(C)N1C(=O)CN1C(=O)NC2(CCOc3ccccc32)C1=O (stereo not drawn)	-3.9	-31.2*	4.7	45.4*	-0.2	4.7	7.9%
Oc1c(Cl)cc(Cl)cc1/C=C/c1ccc2cccc(O)c2n1	-1.4	-13.7	114.0*	-10.4	42.1*	?	?
CCOc1ccc(N2C(=O)C3C(c4ccccc4)=NN(c4ccccc4)C3C2=O)cc1 (stereo not drawn)	0.1	-5.5	4.2	6.1	0.6	nt	nt
C/C(=N/Nc1ccc([N+](=O)[O-])cc1)c1c[nH]c2ccccc12	-7.9	-33.2*	83.5*	-0.4	34.9*	-4.4	?
O=C(CCN1C(=O)CSc2ccccc21)Nc1cccc(C(F)(F)F)c1	-1.4	-14.6	-1.1	0.7	-0.4	nt	nt
NC(=O)CSc1nnc(SCc2ccc(F)cc2)s1	-3.6	nt	0.8	0.3	30.6*	-1.2	1.5%
CN1CC(=O)N/C1=N\C(=O)Nc1ccc(O)cc1	2.2	1.5	4.4	53.8*	0.6	-2.9	-0.7%
COc1ccc(-c2cc(=O)[nH]c(=S)[nH]2)cc1	-8.7	-18.5	2.0	3.6	0.4	nt	nt
Cc1ccc(C)c(N2CCN(C(=O)NCc3noc4ccc(C)cc34)CC2)c1	-5.4	8.2	-0.2	6.1	0.0	nt	nt
C=CC(=O)NCC1OCCc2ccccc21 (stereo not drawn)	0.7	4.4	1.3	2.1	0.3	nt	nt
Cc1csc2nc(COc3ccccc3NC(=O)c3ccco3)cc(=O)n12	-4.0	-10.3	-0.2	-5.9	-0.6	nt	nt
CSc1nnc(N2C(=O)C(O)=C(C(=O)c3ccco3)C2c2ccccc2)s1 (stereo not drawn)	2.6	18.7	99.7*	2.2	29.7	7.3	5.6%
O=C(CC1SC(=Nc2ccc(O)cc2)NC1=O)Nc1ccccc1 (stereo not drawn)	0.4	-5.1	1.4	53.1*	0.4	-3.4	0.3%
O=C1NC(Cc2c[nH]c3ccccc23)C(=O)N1Cc1cccc2ccccc12 (stereo not drawn)	-1.1	3.9	0.8	55.8*	0.4	-3.9	1.5%
COc1cc(Cl)c(C)cc1N1C(=O)CN(Cc2ccccc2)C1=S	-9.2	-10.3	4.5	-5.9	90.6*	-3.8	-0.5%
Cc1ccc2c(CC(=O)NCc3ccccc3)coc2c1C	-1.6	-15.5	-0.9	10.0	-0.6	nt	nt
CCOc1ccccc1-c1noc(CSc2nnc(-c3ccncc3)n2-c2ccc(F)cc2)n1	-0.8	-24.3	-0.4	-2.2	-0.2	nt	nt
O=C(CSc1nc2ccccc2[nH]1)Nc1ccc(F)c(F)c1	-8.8	-14.6	3.7	-6.7	0.3	nt	nt
SMILES	D1 potentiator	D1 antagonist	D1 ag	TRHR enhancer-1	TRHR agonist-1	TRHR enhancer-2	TRHR agonist-2
Cc1ccc(C)c(S(=O)(=O)C(C#N)c2nc3ccccc3nc2N2CCCC2)c1 (stereo not drawn)	-1.6	-8.1	34.4*	-1.7	27.4	-6.3	?
Cc1cc([N+](=O)[O-])ccc1NC(=O)c1ccco1	0.4	-6.8	5.7	46.0*	-0.6	-3.2	0.3%
Cc1cccc(OCCNS(=O)(=O)c2ccc(Cl)cc2)c1	7.3	-8.3	3.6	50.9*	1.1	4.2	0.9%
COc1ccc(-c2nsc(NC(=O)c3ccccc3Br)n2)cc1	-3.1	-11.3	0.5	-0.9	1.2	nt	nt
CSCCC(NC(=O)c1ccc(Cl)c([N+](=O)[O-])c1)C(=O)N1CCN(C/C=C/c2ccccc2)CC1 (stereo not drawn)	-3.6	4.1	0.3	66.3*	0.1	-1.8	0.9%
COc1ccc2nc(-c3ccccn3)[nH]c2c1	-3.6	-2.2	2.2	45.7*	0.2	-3.5	1.8%
CCc1ccccc1NC(=O)CN(C)C(=O)Cn1ncc(Cl)c(Cl)c1=O	-4.6	-0.6	1.6	49.0*	-0.1	-1.7	0.8%
c1ccc(CN2CCC(Nc3nc(-c4ccccc4)nc4ccccc34)CC2)cc1	-2.5	-0.7	6.8	1.3	1.3	nt	nt
COc1ccccc1-n1nnnc1SCC(=O)Nc1ccccc1	-2.2	1.8	5.9	56.4*	0.4	-4.1	2.4%
N#Cc1c(-c2ccccc2)cc(-c2ccc3c(c2)OCO3)[nH]c1=O	-2.0	10.7	0.1	53.5*	-0.8	-6.3	3.0%
COc1ccc2c(C#N)c3ccccn3c2c1	-5.8	-16.5	18.3	47.2*	9.8	-9.6	?
CNc1cc(C)nc(N2CCOCC2)n1	0.8	-0.7	2.1	-0.6	1.8	nt	nt
CC(NC(=S)NC(=O)c1ccccc1Br)c1ccccc1 (stereo not drawn)	-4.2	21.4	1.6	46.6*	-0.2	-4.2	-0.8%
Fc1ccc(-c2cn3cc(Cc4ccccc4)sc3n2)cc1	-2.6	-16.6	5.0	0.7	0.1	nt	nt
CN(C)c1ccc(C(=O)/C=C/c2cccnc2)cc1	-11.8	1.7	3.2	4.0	-0.7	nt	nt
Cc1cccc(OCc2nnc(SC(C)C(=O)O)n2Cc2ccccc2)c1 (stereo not drawn)	-8.3	-18.9	2.3	41.4*	1.2	12.2	-0.6%
COC(=O)c1nnn(CC(=O)Nc2c(C)cccc2C)c1N	1.1	-2.0	0.6	1.1	0.2	nt	nt
CC(=O)Nc1nc2n(n1)C(c1ccccc1)C=C(c1ccccc1)N2 (stereo not drawn)	-13.4	-7.5	8.7	1.5	38.8*	-1.6	?
Cc1nc(C)n(CC(O)COc2ccc3cc(Br)ccc3c2)n1 (stereo not drawn)	-11.2	-32.0*	46.9*	43.5*	-0.6	?	6.1%
CCOc1ccccc1-c1c2cc(O)c(=O)cc-2oc2cc(O)c(O)cc12	-3.2	11.8	53.0*	0.9	30.7*	-14.9	0.731µM*
CC(C)(C)c1ccc(C(=O)CCCSC2=C(C#N)C(c3ccco3)C3=C(CCCC3=O)N2)cc1 (stereo not drawn)	-3.2	-10.2	5.5	0.7	-0.4	nt	nt
